20 compounds from paper PMC4552634, “A New Set of Chemical Starting Points with Plasmodium falciparum Transmission-Blocking Potential for Antimalarial Drug Discovery” (PLoS ONE, 2015) can be followed below.

The campaign covered roughly 13,000 compounds. About 3,200 (25%) showed an effect of 50% or more. The list shows a part of the results.

The subject of this experiment is P. falciparum stage V gametocytes. Details: BacTiter-Glo ATP luminescence viability of purified stage V gametocytes in 384-well plates, per cent inhibition versus DMSO. The settings on record: 48 h, 5 µM; inhibitor.
The % Inhibition is the change of the read-out against control, counted positive when it falls. Consider `CCNC(=O)Nc1ccc(-c2ccc(-c3nc4cccc(C)c4[nH]3)s2)cc1` [TCMDC-133170], for which the “% Inhibition” value worked out at 11.61%. The value for `CCOC(=O)CCCc1cc(NC2CCN(C)CC2)nc(Nc2ccc(C)cc2)n1` [TCMDC-134016] was -52.81%; that for `NC(N)=NN=CC(=O)Nc1ccc(Cl)c(C(F)(F)F)c1` [TCMDC-137561] was 9.011%. For `Oc1ccc(CCNc2nc(N/N=C/C=C/c3ccc(Cl)cc3)nc(N3CCNCC3)n2)cc1` [TCMDC-138545], the “% Inhibition” value worked out at -5.801%. The value for `CCCN(C(=O)c1ccccc1C)c1nnc(-c2ccccc2C)s1` [TCMDC-124386] was 7.474%; that for `CS(=O)(=O)c1ccc(CCNCc2ccc(-c3ccc(CN(C(=O)c4cccc(C#N)c4)C4CCN(Cc5ccccc5)CC4)cc3)nc2)cc1` [TCMDC-141518] was 63.72%.

With `Cn1nccc1C(=O)NCCNCc1ccc(-c2ccc(-c3nc4cc(C(F)(F)F)ccc4[nH]3)cc2)cc1.O=C(O)C(F)(F)F` [TCMDC-133013], the “% Inhibition” value is -32.96%.

Regarding `CCN1CCN(Cc2ccc(NC(=O)c3cc4ccc5cccnc5c4[nH]3)cc2)CC1` [TCMDC-125281], the “% Inhibition” value was determined as 19.87%. With `COCCCNC(=S)NN=C(C)c1ccccn1` [TCMDC-137907] the figure was 93.04%. For the compound `Clc1ccc(CNc2ccnc(NCc3cccnc3N3CCCC3)n2)c(Cl)c1` [TCMDC-135112], the “% Inhibition” value was 11.98%. For the compound `O=C(c1cccc(Cl)c1)N1CCN(c2ccc([N+](=O)[O-])c(NC3CC3)c2)CC1` [TCMDC-125827], the “% Inhibition” value is reported as 67.12%. `O=C(/C=C/c1ccc(Cl)c(Cl)c1)NCCCCCN1CCCC(CNS(=O)(=O)c2cccc(C(F)(F)F)c2)C1` (centres unmarked) [TCMDC-139597]: the “% Inhibition” value was determined as 100.9%. For `O=C(NCCCCN1CCC(c2ccc3c(c2OCC2COCO2)CCCC3)CC1)c1ccc(-c2ccc(C(F)(F)F)cc2)cc1` (stereo not drawn) [TCMDC-138770], the “% Inhibition” value came to 14.16%. For the compound `CCCCCCCCCc1c(C)[nH]c2ccccc2c1=O` [TCMDC-137268], the “% Inhibition” value stood at 51.45%.

On to `CNc1ccc(CNCc2cccc(-c3ccc(-c4nc5ccccc5[nH]4)cc3)c2)cc1.O=C(O)C(F)(F)F` [TCMDC-132986], for which the “% Inhibition” value is 13.98%. With `Cc1cccc2nc(-c3cccc(-c4ccc(CNCc5cccc(N)c5)cc4)c3)[nH]c12.O=C(O)C(F)(F)F` [TCMDC-132930] the figure was -5.493%. The value for `O=C(Cc1ccccc1)NC(c1ccccc1)c1ccc2cccnc2c1O` (centres unmarked) [TCMDC-124383] was 92.16%; that for `COc1cc(NC(=O)c2sc(-c3ccc(Cl)cc3)cc2NC(=O)CN2CCCC2)ccc1OCCN1CCCC1` [TCMDC-135381] was -9.57%.

Consider `O=C(NC1CCCCC1)c1csc(C2CCCN(C(=O)c3ccc(O)c(-c4cccc(C(F)(F)F)c4)c3)C2)n1` (stereo not drawn) [TCMDC-140156], for which the “% Inhibition” value came to 5.189%.

In the case of `Cc1cccc(NC(=O)N(Cc2cc3cc(C)cc(C)c3[nH]c2=O)C2CC2)c1` [TCMDC-123651], the “% Inhibition” value is 4.214%.
